Our source for the activation and outcome values is PubChem BioAssay.

For test [1], the system named is TRPC4 beta (transient receptor potential cation channel C4), mouse. In words: TRPC4 cation channel opening, retest – cell-based, Fluo4 calcium, HEK293 TRPC4beta/mu-opioid, duplicates, 10 µM, confirmation (AID 2426;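 active = fluorescence ratio normalized to control raised more than 50% in primary screen plus both repeat runs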;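 note: percent rise of integrated ratio over buffer wells lacking compound which define 0%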). Conditions: Fluo4 calcium fluorescence, at 10 µM; active compounds read high.
In test [2] the test system is transient receptor potential cation channel C4 beta (TRPC4), mouse. The experiment in a line: TRPC4 cation channel opening, second retest – cell-based, second round, Fluo4, HEK293 TRPC4beta/mu-opioid, 1 µM, confirmation (AID 2461;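 active = primary screen active and over 50% activation in each of two duplicate runs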;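 for activation: 0% = wells without test compound as baseline of integrated fluorescence ratio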). The conditions noted are these: Fluo4 calcium fluorescence, at 1 µM; active compounds read high.
Test [3] deals with TRPC4 (transient receptor potential cation channel C4 beta), mouse. The experiment in a line: potentiation of DAMGO EC20 TRPC4 response – cell-based, second round, Fluo-4, HEK293 TRPC4beta/mu-opioid, 1 µM, confirmation (AID 2554;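 active = primary screen hit whose fluorescence ratio, in both repeats, exceeds the weak agonist control mean by 3 SD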). The conditions noted are these: DAMGO EC20, Fluo-4 calcium flux, at 1 µM; active compounds read high. For orientation: A change in cytosolic calcium serves as a functional read-out for many receptors and channels.

The subject of test [4] is TRPC4 beta (transient receptor potential cation channel C4), mouse. In words: potentiation of DAMGO EC20 TRPC4 response – cell-based, Fluo-4, HEK293 TRPC4beta/mu-opioid, confirmation (AID 2555;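 active = primary screen hit whose calcium fluorescence ratio, in both repeats, exceeds the weak agonist control mean by 3 SD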). Conditions: DAMGO EC20, Fluo-4 calcium flux, at 10 µM; active compounds read high.
Test [5] deals with Short transient receptor potential channel 4 (Mus musculus) (UniProt Q9QUQ5). The experiment in a line: blockers of DAMGO-evoked TRPC4 calcium flux – cell-based, Fluo4, HEK293 TRPC4beta/mu-opioid, confirmation (AID 2636). Conditions: at 10 µM; active compounds read high.
Test [6] shares this target. The experiment in a line: blockers of DAMGO-evoked TRPC4 calcium flux – cell-based, second round, Fluo4, HEK293 TRPC4beta/mu-opioid, 1 µM, confirmation (AID 2637;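 active = calcium signal ratio cut to more than 3 SD under the fully stimulated control mean yet still positive, in both repeats and the primary screen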). The conditions noted are these: at 1 µM; active compounds read high.
Test [7] has the same target. In words: potentiation of DAMGO-evoked TRPC4 calcium signal – cell-based, HEK293 TRPC4/mu-opioid, Fluo-4 calcium, EC20 DAMGO, dose response (AID 434941;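 active = earlier screen potentiator hit that boosts the TRPC4 ion channel at some dose, with a dose response; inactive = no potentiation, no dose response, or not a prior hit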;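 note: calcium entry triggered by an EC20 dose of DAMGO at the co-expressed mu-opioid receptor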).
Test [8] shares this target. In words: block of DAMGO-driven TRPC4 calcium entry – cell-based, HEK293 TRPC4/mu-opioid, Fluo-4 calcium, dose response (AID 434942;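 active = primary screen inhibitor hit that blocks the TRPC4 channel at some tested dose, yielding a dose curve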).
The target of test [9] is Short transient receptor potential channel 6 (Mus musculus) (UniProt Q61143). In words: TRPC6 blockade by TRPC4 inhibitor hits – cell-based, HEK293, membrane potential dye, duplicate, selectivity assay for TRPC4 inhibitor project, confirmation (AID 434948;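 active = active in primary screen and both duplicates, each dropping signal beyond three positive-control SD with fluorescence still positive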). Conditions: HEK293 TRPC6, membrane potential dye fluorescence, at 10 µM; inhibition: active compounds read high, stimulated with maximal-effect acetylcholine unless noted; outcome: stimulated with maximal-effect acetylcholine unless noted.

Test [10] has the same target. In words: TRPC6 opening by TRPC4 activator hits – cell-based, HEK293, membrane potential dye, duplicate, selectivity assay for TRPC4 activator project, confirmation (AID 434950;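 active = membrane potential signal rise above negative control mean plus 3 SD in both duplicates, also active in the earlier TRPC4 screen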;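 for activation: 0% = buffer only wells and 100% = acetylcholine maximal-effect wells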). The conditions noted are these: HEK293 TRPC6, membrane potential fluorescence, at 10 µM; activation: active compounds read high; outcome: activation.
Test [11] shares this target. The experiment in a line: positive modulators of mouse TRPC6 channel – HEK293 cells, membrane potential dye, duplicate, selectivity assay for TRPC4 potentiator project, confirmation (AID 434952;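 active = compound raising the membrane signal above positive-control mean plus 3 SD in both repeats, and a primary screen hit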). The conditions noted are these: HEK293 TRPC6, membrane potential dye fluorescence, at 10 µM; maximal acetylcholine added after compound unless noted.
In test [12] the target is Short transient receptor potential channel 4 (Mus musculus) (UniProt Q9QUQ5). The experiment in a line: calcium flux activators in TRPC4/5HT1a cells, counter-screen for TRPC4 activator project, cell-based, second counter screen, HEK293 TRPC4/5HT1a, Fluo-4 (AID 434977;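 active = calcium signal rise above buffer-control mean plus 5 SD in both duplicates, and also a hit in the primary screen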;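 for activation: plate controls were assay buffer for no effect and maximal serotonin response for full effect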). Conditions: Fluo-4 calcium flux, at 10 µM; active compounds read high.
The nature of test [13]: serotonin-gated TRPC4 signal block – cell-based, second counter screen, HEK293 TRPC4/5HT1a, Fluo-4, counter-screen for TRPC4 inhibitor project, confirmation (AID 434978;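 active = primary screen active whose calcium signal fell more than 3 SD beyond the full-serotonin control mean in both duplicate plates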;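 note: serotonin given first at submaximal then at maximal dose after compound preincubation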). Conditions: Fluo-4 calcium flux, at 10 µM; inhibition: active compounds read high, serotonin added to trigger calcium flux unless noted; outcome: serotonin added to trigger calcium flux unless noted.
The test system of test [14] is TRPC4 (mouse), co-expressed with 5HT1a in HEK293. The experiment in a line: enhancement of serotonin-evoked TRPC4 response – cell-based, second counter screen, HEK293 TRPC4/5HT1a, Fluo-4, counter-screen for TRPC4 potentiator project, confirmation (AID 434979;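 active = signal rise over 3 SD above mean of control wells given weak agonist, in both repeats and first screen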). The conditions noted are these: Fluo-4 calcium flux, at 10 µM; outcome: serotonin added at its EC20 dose unless noted; potentiation: active compounds read high, serotonin added at its EC20 dose unless noted. A general note: Counterscreens check selectivity or assay interference.

Test [15] is described as follows: nonspecific calcium rise without TRPC4 – cell-based, HEK293 mu-opioid receptor line, counter-screen for TRPC4 activator project, confirmation (AID 449723;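 active = hit in primary screen, with calcium signal over 5 SD above buffer well mean in both duplicates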;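 note: counter screen cells carry the mu-opioid receptor alone and lack TRPC4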). The conditions noted are these: HEK293 mu-opioid cells, Fluo-4 calcium fluorescence, at 10 µM; active compounds read high.
Test [16] is described as follows: nonspecific potentiation of DAMGO calcium response – cell-based, HEK293 mu-opioid receptor line, counter-screen for TRPC4 allosteric potentiator project, confirmation (AID 449724;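 active = calcium signal rise more than 3 SD above the low-dose agonist control mean, in both duplicate plates and the primary screen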;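 note: HEK293 cells carrying mu-opioid receptor only with no TRPC4 channel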). The conditions noted are these: HEK293 mu-opioid receptor cells, Fluo-4 calcium flux, at 10 µM; compound added before EC20 DAMGO stimulus unless noted.

Structures are written as SMILES. For some assays here: Potency and affinity values are given separately. Activity calls are given as the source filed them.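 Rule for the calls, unless noted: active = calcium signal cut by more than 3 SD below the full-agonist control yet still positive, in both repeats and the earlier primary screen; inactive = the rest.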

Chain of Short transient receptor potential channel 4 (Mus musculus) (Q9QUQ5 whole entry, looked up): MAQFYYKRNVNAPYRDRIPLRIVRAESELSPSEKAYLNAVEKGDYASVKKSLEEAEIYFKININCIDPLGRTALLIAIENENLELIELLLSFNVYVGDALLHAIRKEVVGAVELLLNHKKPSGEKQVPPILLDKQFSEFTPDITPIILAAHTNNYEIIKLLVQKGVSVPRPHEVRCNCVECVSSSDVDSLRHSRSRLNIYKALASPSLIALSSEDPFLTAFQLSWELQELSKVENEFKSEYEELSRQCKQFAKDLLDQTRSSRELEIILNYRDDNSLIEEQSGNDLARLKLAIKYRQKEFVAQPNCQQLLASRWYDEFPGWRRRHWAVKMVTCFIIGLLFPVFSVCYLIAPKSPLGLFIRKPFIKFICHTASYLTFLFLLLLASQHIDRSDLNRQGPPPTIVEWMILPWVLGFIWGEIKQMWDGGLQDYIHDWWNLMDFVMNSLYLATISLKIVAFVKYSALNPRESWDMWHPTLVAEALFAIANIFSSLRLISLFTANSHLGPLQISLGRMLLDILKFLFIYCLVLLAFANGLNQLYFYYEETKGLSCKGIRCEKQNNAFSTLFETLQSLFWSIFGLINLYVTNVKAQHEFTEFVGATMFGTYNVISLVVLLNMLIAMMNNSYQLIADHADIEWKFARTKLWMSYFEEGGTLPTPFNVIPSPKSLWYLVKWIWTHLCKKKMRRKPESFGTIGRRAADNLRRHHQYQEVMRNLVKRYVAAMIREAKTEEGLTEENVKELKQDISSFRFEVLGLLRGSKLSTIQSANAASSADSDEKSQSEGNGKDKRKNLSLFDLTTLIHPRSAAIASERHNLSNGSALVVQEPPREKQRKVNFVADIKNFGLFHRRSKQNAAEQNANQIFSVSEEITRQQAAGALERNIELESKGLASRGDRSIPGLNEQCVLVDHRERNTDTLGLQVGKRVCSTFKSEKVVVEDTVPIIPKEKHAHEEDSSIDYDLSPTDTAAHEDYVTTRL
Chain of Short transient receptor potential channel 6 (Mus musculus) (Q61143 whole entry, looked up): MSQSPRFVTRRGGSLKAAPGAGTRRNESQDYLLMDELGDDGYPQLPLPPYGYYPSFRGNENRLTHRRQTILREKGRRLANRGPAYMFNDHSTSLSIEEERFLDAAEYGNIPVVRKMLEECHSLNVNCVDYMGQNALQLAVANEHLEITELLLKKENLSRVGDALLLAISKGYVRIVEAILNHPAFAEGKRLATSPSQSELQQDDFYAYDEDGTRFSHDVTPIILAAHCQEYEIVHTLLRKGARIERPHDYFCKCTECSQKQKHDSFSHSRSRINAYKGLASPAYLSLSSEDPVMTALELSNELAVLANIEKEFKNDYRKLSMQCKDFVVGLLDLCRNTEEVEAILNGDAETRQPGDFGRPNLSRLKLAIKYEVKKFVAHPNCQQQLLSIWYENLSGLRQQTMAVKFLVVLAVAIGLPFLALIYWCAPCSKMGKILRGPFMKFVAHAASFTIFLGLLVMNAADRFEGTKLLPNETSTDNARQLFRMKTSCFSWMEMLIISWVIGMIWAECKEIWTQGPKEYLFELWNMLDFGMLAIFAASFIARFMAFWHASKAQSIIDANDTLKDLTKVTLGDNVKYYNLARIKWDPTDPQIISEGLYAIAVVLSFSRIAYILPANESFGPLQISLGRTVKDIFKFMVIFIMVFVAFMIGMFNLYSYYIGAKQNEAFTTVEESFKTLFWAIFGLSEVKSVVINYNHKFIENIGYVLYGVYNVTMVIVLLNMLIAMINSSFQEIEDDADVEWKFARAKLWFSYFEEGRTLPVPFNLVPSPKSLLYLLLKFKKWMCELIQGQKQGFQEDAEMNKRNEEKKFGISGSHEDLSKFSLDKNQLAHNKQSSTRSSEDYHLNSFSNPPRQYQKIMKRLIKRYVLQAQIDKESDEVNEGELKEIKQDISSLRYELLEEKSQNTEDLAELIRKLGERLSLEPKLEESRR

With `COc1ccc(C(CNC(=O)Cc2ccc(Cl)c(Cl)c2)N(C)C)cc1` (stereo not drawn), the activation was 120% (active) in [1], 95% (active) in [2] and 40.5% (active) in [10]. The result in [3], in [4], in test [5], in test [6], in test [7] and in test [8] was inactive. Moreover, the compound was classed as inactive in test [9], in test [11], in test [12], in [13], in [14] and in test [15]. Moreover, the outcome in [16] was inactive.
With `CCOC(=O)c1cc(C)n(CCc2cnc[nH]2)c1C`, the activation in [1] is 143% (active); in test [2], 89% (active); in [10], 26% (active); in test [12], 76% (active). Moreover, the outcome in test [3], in test [4], in test [5], in test [6], in test [7] and in test [8] was inactive. For the same compound, the call in [9], in test [11], in [13], in [14], in test [15] and in test [16] was inactive.
Regarding `CN(C)C1(CNC(=O)Nc2ccc(Cl)c(Cl)c2)CCCCC1`, the activation in test [1] is 229% (active); in test [2] it was 64% (active); in test [12] it was 29.4% (active); in test [15] it was 42.7% (active). For the same compound, the outcome in [3], in test [4], in test [5], in test [6], in [7] and in test [8] was inactive. Moreover, the result in test [9], in [10], in test [11], in test [13], in test [14] and in test [16] was inactive.
For `c1ccc2sc(N3CCNCC3)nc2c1`, the activation in [1] was 97% (active); in [2] it was 78% (active); in [10], 29.5% (active); in test [12] it was 51.8% (active). Besides, the result in test [3], in test [4], in test [5], in test [6], in [7] and in [8] was inactive. Moreover, the result in test [9], in test [11], in test [13], in test [14], in test [15] and in test [16] was inactive.
Regarding `COc1ccc(CNCCc2ccc3c(c2)OCO3)cc1Br`, the activation in test [1] was 141% (active); in [10], 47.5% (active); in test [12], 27.3% (active). Also, the outcome in test [2], in [3], in test [4], in [5], in test [6] and in [7] was inactive. Also, the outcome in test [8] and in test [15] was inactive. Besides, the outcome in [9], in [11], in test [13], in test [14] and in test [16] was “inactive [setting not given]” each time.
As for `COc1cc2c3cc1Oc1cc(ccc1O)C[C@@H]1c4c(cc(OC)c(O)c4Oc4ccc(cc4)C[C@H]3N(C)CC2)CCN1C`, the activation in [1] is 69% (active); in test [10], 26% (active). Besides, the result in [2], in test [3], in test [4], in test [5], in [6] and in test [7] was inactive. The outcome in test [8], in [9], in test [11], in test [12], in test [13] and in [14] was inactive. The result in [15] and in test [16] was inactive.
In the case of `O=[N+]([O-])c1ccc(N2CCNCC2)cc1NC1CC1`, the activation in test [1] is 64% (active); in test [2] it was 67% (active); in test [12], 26.6% (active). Further, the outcome in test [3], in [4], in [5], in [6], in test [7] and in [8] was inactive. In addition, the compound was classed as inactive in test [9], in test [10], in test [11], in test [13], in test [14] and in test [15]. Moreover, the outcome in [16] was inactive.
As to `COc1ccc(C(CNC(=O)CCc2ccsc2)N(C)C)cc1` (stereo not drawn), the activation is 67% (active) in test [1], 129% (active) in test [2] and 45.5% (active) in test [10]. For the same compound, the outcome in test [3], in [4], in [5], in test [6], in [7] and in [8] was inactive. Moreover, the compound was called inactive in test [9], in test [11], in [12], in test [13], in test [14] and in test [15]. Also, the outcome in [16] was inactive.
